According to PubChem BioAssay (NCATS):
Records with an inconclusive call do not appear. Values without a mark were called inactive. Activity calls are given as the source filed them. Calls follow the shape of the dose curve; as a rule, active = well fitted inhibition curve with a large enough effect; inconclusive = small, poorly fitted or top-dose-only effect; inactive = flat fitted curve, though single readings scatter.

Molecular target: Glutathione peroxidase 1 (Homo sapiens) (UniProt P07203)
Sequence (P07203 whole entry, looked up): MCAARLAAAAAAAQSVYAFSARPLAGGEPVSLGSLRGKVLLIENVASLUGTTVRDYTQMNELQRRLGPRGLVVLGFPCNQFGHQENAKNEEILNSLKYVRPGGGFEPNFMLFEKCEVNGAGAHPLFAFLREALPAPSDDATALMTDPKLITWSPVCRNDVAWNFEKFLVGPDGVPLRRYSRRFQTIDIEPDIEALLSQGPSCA
Assay: Primary qHTS Assay for Inhibitors of Recombinant Selenoprotein Glutathione Peroxidase 1 (GPX1) (AID 1845191); also: nearly all actives have a fitted effect of over 65% in size
Settings: recombinant GPX1, GR-coupled NADPH fluorescence, 15 min; series mostly up to 48.8 µM; activity, negative = inhibition: at the top concentration
From the text: Assay Provider: Elias S.J. Arner MD PhD.
Department of Medical Biochemistry and Biophysics
Karolinska Institutet, Solna, Stockholm, Sweden
Selenoprotein glutathione peroxidases (GPX), like the ubiquitously expressed GPX1 and the ferroptosis modulator GPX4, enact their antioxidant activities by reducing hydroperoxides using glutathione. […] GPX1 and GPX4 inhibitors have thus shown promise as anti-cancer agents. Existing inhibitors are often promiscuous, or modulate GPX activity only indirectly, so novel direct inhibitors identified through screening against GPX1 and GPX4 could be valuable. Here, we developed optimized glutathione reductase (GR)-coupled GPX assays for the biochemical high-throughput screen (HTS) of almost 12,000 compounds with known mechanisms of action. Initial hits were triaged using a GR counter-screen, assessed for isoform specificity using a separate GPX2 assay, and were assessed for general selenocysteine-targeting activity using a thioredoxin reductase (TXNRD1) assay. With this suite of assays, we identified novel GPX1/GPX2- and GPX4-specific inhibitors and can here present a validated pipeline for future discovery research for selenoprotein-targeting agents.
SEQUENCE No. (e.g., 1, 2, 3, etc.); […] (e.g., Cells, Incubation, Reagent, etc.); VALUE; DESCRIPTION.
1; Reagent 1; 3 uL; GPx1 enzyme or no enzyme control in 1536-well, black, solid Greiner assay plate.
2; Compound; 25 nL; Kalypsis pin tool (Wako USA) equipped with a 1536-well pin head.
3; Incubation; 30 min; room temperature.
4; Reagent 2; 1 uL; 10 nM GPX1, 1 mM GSH, 0.5 mM CHP, 0.5 mM NADPH, 100 nM GR, 0.01% BSA substrate
5; Detection; Fluorescence; ViewLux microplate reader, excitation 340 nm and emission 450 nm.
6; Incubation; 15 min; room temperature.
7; Detection; Fluorescence; ViewLux microplate reader, excitation 340 nm and emission 450 nm.
NOTES (numbers refer to Sequence numbers above)
1. 3 uL of 16.66 nM GPX1 and 0.016% BSA in assay buffer (50 mM Tris-HCl, 2 mM EDTA (pH 7.5), 150 mM NaCl) was added to columns 3-48 of 1536-well assay plates using a BioRAPTR Flying Reagent Dispenser (Let's Go Robotics (LGR), Carlsbad, CA). A no-enzyme control (0.01% BSA in TES assay buffer) was added to columns 1-2.
2. 25 nL of test compounds and DMSO controls were added to each well with a pin tool (Kalypsys).
3. The assay plates were incubated for 30 minutes at room temperature.
4. 1 uL of master mix (500 nM glutathione reductase (GR), 5 mM reduced glutathione (GSH), 2.5 mM NADPH in assay buffer) was added. 1 uL of cumene hydroperoxide (CHP) ([2.5 mM] in 50% EtOH) was then added within 5 minutes to initiate the reaction. Final concentrations were: 10 nM GPX1, 1 mM GSH, 0.5 mM CHP, 0.5 mM NADPH, 100 nM GR, 0.01% BSA.
5. Initial fluorescence readout (t=0) at 340/450 nm was measured using a ViewLux multimodal detector (PerkinElmer, Waltham, MA).
7. Endpoint fluorescence readout (t=15) at 340/450 nm was measured 15 min after room temperature incubation.

SMILES	Potency	outcome	activity, negative = inhibition [%]
C#C[C@]1(O)CC[C@H]2[C@@H]3[C@H](C)CC4=C(CCC(=O)C4)[C@H]3CC[C@@]21C	inactive	–	–
CCN[C@@H]1C[C@H](N)[C@@H](OC2OC(CN)=CCC2N)[C@H](O)[C@H]1O[C@H]1OC[C@](C)(O)[C@H](NC)[C@H]1O (stereo not given in full)	–	inactive [at 0.4 µM]	–
CCCCCCCCCCCCOCCOCCOCCOCCOCCOCCOCCOCCOCCO	–	inactive	–
COc1ccc(C(=O)c2ccccc2O)c(O)c1	–	–	-20.7
NC(N)=NCc1cccc(I)c1	inactive	–	–
CN(C)CCOC(=O)C(c1ccccc1)C1(O)CCCC1 (stereo not given)	–	inactive	–
COc1cc(NS(=O)(=O)c2ccc(N)cc2)ncn1	–	–	-20.2
Nc1ccc(S(=O)(=O)Nc2cnc3ccccc3n2)cc1	–	–	-1.36
CCC(Cc1c(I)cc(I)c(N)c1I)C(=O)O (stereo not given)	–	inactive	–
COc1ccc(-c2cc(C(F)F)nn2-c2ccc(S(N)(=O)=O)cc2)cc1F	–	–	-31.6
CCCCCCCCCCCCSCCOCCO	–	–	-8.5
CN1CCc2cccc3c2[C@H]1Cc1ccc(O)c(O)c1-3	–	–	-17.3
O=c1[nH]c(=O)n([C@H]2C[C@H](O)[C@@H](CO)O2)cc1F	inactive	–	–
CCOC(=O)Nc1ccc2c(c1)N(C(=O)CCN1CCOCC1)c1ccccc1S2	–	–	-19.4
Cc1cc(C)cc(OCC2CNC(=O)O2)c1 (stereo not given)	–	inactive	–
CC(C)(C)NC[C@H](O)COc1cccc2c1CCCC2=O	inactive	–	–
CCCCCCCCCCCCCC(=O)OC(C)C	–	–	3.1
O=S(=O)(O)c1ccc(O)cc1	–	–	-14.1
CCC1NC(=O)c2cc(S(N)(=O)=O)c(Cl)cc2N1 (stereo not given)	–	–	-22.2
CCN(CC)CCOc1ccccc1C(=O)CCc1ccccc1	–	inactive	–

SMILES	Potency	outcome	activity, negative = inhibition [%]
COc1cc(C)nc(-n2nc(C)cc2OC)n1	–	–	-12.2
CC(C(=O)O)c1cccc(Oc2ccccc2)c1 (stereo not given)	–	–	-11.2
COc1cc(C(=O)NCc2ccc(OCCN(C)C)cc2)cc(OC)c1OC	–	–	3.66
CC(C)Nc1cccnc1N1CCN(C(=O)c2cc3cc(NS(C)(=O)=O)ccc3[nH]2)CC1	–	–	-25.9
Cc1cc(NS(=O)(=O)c2ccc(N)cc2)nc(C)n1	–	inactive	–
Cc1ccc(-c2ncc(Cl)cc2-c2ccc(S(C)(=O)=O)cc2)cn1	inactive	–	–
COc1ccc(CN(CCN(C)C)c2ncccn2)cc1	–	–	-9.88
C[N+]12CCC(CC1)C(OC(=O)C(O)(c1ccccc1)c1ccccc1)C2 (stereo not given)	–	–	4.57
Cn1c(=O)c2[nH]c(Br)nc2n(C)c1=O	–	–	4.17
CN(CCCN1c2ccccc2CCc2ccccc21)CC(=O)c1ccc(Cl)cc1	–	inactive	–
CCCc1ncc(C[n+]2ccccc2C)c(N)n1	–	–	-6.84
CC(=O)Nc1ccc(CC(=O)O)cc1	–	–	-10.9
Cc1c(-c2ccccc2)oc2c(C(=O)OCCN3CCCCC3)cccc2c1=O	–	–	-14.8
O=C(O)CCNC(=O)c1ccccc1	–	inactive	–
Cc1ccc(O)c([C@H](CCN(C(C)C)C(C)C)c2ccccc2)c1	inactive	–	–
CNCCCCOc1ccccc1Cc1ccccc1	–	–	-0.983
C#C[C@]1(O)CC[C@H]2[C@@H]3CCc4cc(OC)ccc4[C@H]3CC[C@@]21C	inactive	–	–
CCCCNc1ccc(C(=O)OCCOCCOCCOCCOCCOCCOCCOCCOCCOC)cc1	–	inactive	–
CCCCC(CC)CN1CN(CC(CC)CCCC)CC(C)(N)C1 (stereo not given)	–	inactive	–
CCCCN1C[C@H](O)[C@@H](O)[C@H](O)[C@H]1CO	–	–	-2.5
